Data as given in the supplement of paper PMC6555819.

System: RARb:RXRa (NR concentration 270 nM, RXRa partner concentration 90 nM)
Assay: PBM binding z-score (relative to random genomic background probes); higher = stronger binding; sequences stand for … in GC…GCGATTGACAGCGTAGAATGAAGG
Procedure, shortened: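 Regression normalization was applied to scanned fluorescence from custom Agilent 4×180K protein-binding microarrays. Before scanning, arrays were incubated 1 h with ligand-free nuclear receptor dimers, and binding was detected with antibodies against each partner (one per run). Binding z-scores use the random background probes as reference.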

Sequence | PBM binding z-score
TGAATGAGGTTATAAGATCAGGCAACGTTGCAAA | 1.24
CGAACGAGGGCATGAGTTGACAGCAAATGCCGAT | 2.21
CGAACTGGGTCATTGACAGGACAGTGAATAGTAA | 2.92
GCTGCTAGGCCAACTGATGGTCAGCTAAAGCTCG | 0.829
TCTAGTTGGTCACGGAGGTCACACACGACGGGTA | 3.82
CGTCCAAGGTCAATGCTAGGACAGTGAAAGCATT | 4.96
CAAACTAGGTCAGAACAGGACAGTGAAGGATGAT | 3.24
ATCTCTAGGAAACAAGTTCAGTGAAAGAGAGGAC | 1.17
AGTCAAAGTTCATCTAGGTAACTTAAGATATGCT | 4.6
TCTAGTTGGTCACGGAGGTCACCCACGACGGGTA | 3.89
CAAACTAGGTCACGAAAGGTCAATGTCGAATGAC | 5.86
ATAGACAGGTGAGTGAAGGTAACTCAGCTGGACG | 0.603
CCCACTGGGCCAAGGTCATTGATCAGTCAAAGCA | 3.08
ATATGTAGGTTGTCGGGTCATTCAGTTTGCGCAT | 2.08
ACTAGCAGGCCAAGTTTGGGTCACTTAAACAAAG | 1.91
GGAACGAGGGCAAGTTGATAGCAGAGTTTGATGG | 2.63
GCGACTGGAGCATCAGCAGGTTACCATAACTTAA | -0.26
AATACAGGGTCACAAGGCCAGAGTAGGTACGAAT | 4.6
